This is an account of results in PubChem BioAssay (Tox21).

Inconclusive results are not listed. Values without a mark were called inactive. Unless noted, the call rests on the fitted dose curve.
On the % scale 0 is the no-effect control and ±100 the full control effect.

Sequence of Estrogen receptor (Homo sapiens) (P03372 whole entry, looked up): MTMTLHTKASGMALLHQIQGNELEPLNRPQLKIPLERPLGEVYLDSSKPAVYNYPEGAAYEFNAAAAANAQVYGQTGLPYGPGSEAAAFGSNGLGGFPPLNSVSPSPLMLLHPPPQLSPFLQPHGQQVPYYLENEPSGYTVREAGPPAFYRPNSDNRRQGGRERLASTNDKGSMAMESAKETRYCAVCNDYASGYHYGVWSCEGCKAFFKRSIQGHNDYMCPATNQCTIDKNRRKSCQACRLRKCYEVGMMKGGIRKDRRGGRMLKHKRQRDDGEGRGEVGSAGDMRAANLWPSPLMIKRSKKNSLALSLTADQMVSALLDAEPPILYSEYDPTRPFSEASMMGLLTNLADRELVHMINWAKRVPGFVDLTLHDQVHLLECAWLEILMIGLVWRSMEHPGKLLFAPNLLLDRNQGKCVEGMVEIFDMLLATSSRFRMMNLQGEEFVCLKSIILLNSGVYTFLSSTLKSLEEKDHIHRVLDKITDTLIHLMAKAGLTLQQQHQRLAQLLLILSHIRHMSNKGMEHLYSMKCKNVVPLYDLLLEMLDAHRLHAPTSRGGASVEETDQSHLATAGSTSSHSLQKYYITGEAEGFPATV

The test system of the first assay is thyroid hormone receptor (rat, GH3 cells). Description: qHTS assay to identify small molecule agonists of the thyroid receptor (TR) signaling pathway (AID 743066). The conditions noted are these: GH3.TRE-Luc cells, TR agonist luciferase, 24 h; series mostly up to 83.9 µM; activation: at the top concentration. For orientation: In qHTS, concentration-response curves come from the screen itself.
As to `NC(=O)c1cc([N+](=O)[O-])cc([N+](=O)[O-])c1`, the “activation” value is 0.042%.

On to `CC(=O)Nc1cc([As](=O)(O)O)ccc1O`, for which the “activation” value was -0.161%.

Consider `O=C1OC(=O)C2C1C1(Cl)C(Cl)=C(Cl)C2(Cl)C1(Cl)Cl` (stereo not given), for which the “activation” value was 0.178% [at 95.2 µM].

Turning to `CCCCOP(=O)(O)OCCCC`, the “activation” value was 3.99%.

As for `Oc1c(Cl)cccc1Cl`, the “activation” value was 2.67%.

On to `CC1(C)CON(Cc2ccccc2Cl)C1=O`, for which the “activation” value was -0.635%.

On to `CC1(C)C(=O)NC(=O)NC1=O`, for which the “activation” value is 0.37%.

As for `COC(=O)c1ccccc1S(=O)(=O)NC(=O)N(C)c1nc(C)nc(OC)n1`, the “activation” value is -1.05% [at 95.2 µM].

`Nc1c(Br)cc([N+](=O)[O-])cc1[N+](=O)[O-]`: the “activation” value is -4.01% [at 95.2 µM].

`Fc1ccc(C2(Cn3cncn3)OC2c2ccccc2Cl)cc1` (stereo not given): the “activation” value is -4.5%.

A further assay has as its target Estrogen receptor (Homo sapiens) (UniProt P03372). As to the kind of experiment: qHTS assay to identify small molecule antagonists of the estrogen receptor alpha (ER-alpha) signaling pathway (AID 743069; active means well fitted curve in the direction sought with a large enough effect in the signal ratio in the repeat runs, not every such curve was filed as active; the % refers to the signal ratio). Particulars: HEK293 ER-alpha-UAS-bla, beta-lactamase ratio, antagonist mode; series mostly up to 69.4 µM; activity, negative = inhibition: at the top concentration. Put shortly: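 Beta-lactamase FRET fluorescence is read after 2 hr at room temperature with LiveBLAzer B/G substrate. Before that, ER-alpha-bla HEK293 cells sit 4 hr after plating, then receive compound plus 17beta-estradiol and incubate 18 hr at 37C.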
Regarding `ClC(Cl)Br`, the “activity, negative = inhibition” value is -6.66% [at 79.1 µM].

On to `Nc1cc(Cl)ccc1O`, for which the “activity, negative = inhibition” value is -26.4%.

As to `CC1CCCCC1NC(=O)Nc1ccccc1` (stereo not given), the “activity, negative = inhibition” value was -5.64%.

In the case of `CNC(=O)Oc1ccccc1C1OCCO1`, the “activity, negative = inhibition” value was 21.5%.

In the case of `O=S(=O)(O)C(F)(F)C(F)(F)C(F)(F)C(F)(F)C(F)(F)C(F)(F)F`, the “activity, negative = inhibition” value was 9.76%.

As to `CSc1ccc(C(=O)C(C)(C)N2CCOCC2)cc1`, the “activity, negative = inhibition” value is -2.46%.

Take `COP(=S)(OC)Oc1ccc(S(N)(=O)=O)cc1`: the “activity, negative = inhibition” value was -11.8%.

Regarding `CCSC(=O)N(CC)C1CCCCC1`, the “activity, negative = inhibition” value was 15.4%.

For `c1coc(-c2nc3ccccc3[nH]2)c1`, the “activity, negative = inhibition” value was 10.7%.

Turning to `O=C1c2ccccc2C(=O)c2ccccc21`, the “activity, negative = inhibition” value is 19.3%.

Turning to `O=CNC(N1CCN(C(NC=O)C(Cl)(Cl)Cl)CC1)C(Cl)(Cl)Cl` (stereo not given), the “activity, negative = inhibition” value was 5.12%.

Take `Cc1coc2c1CCC(C)C2` (stereo not given): the “activity, negative = inhibition” value was 10.1% [at 79.1 µM].

Take `CC1=C(C(=O)Nc2ccccc2)S(=O)(=O)CCO1`: the “activity, negative = inhibition” value is -16.2%.

`CC(Cl)(Cl)[N+](=O)[O-]`: the “activity, negative = inhibition” value was 4.93%.

On to `CNC(=O)Oc1ccc(N(C)C)c(C)c1`, for which the “activity, negative = inhibition” value was 11.3%.
